Reference: the supplement of paper PMC12669032
Values without a mark were called inactive.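 The calls were made as follows: active = AUC reduced over 20% with Padj below 0.05 in at least 2 of 3 replicates; inactive = otherwise.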

Legend:
Experiment in all cases: growth AUC relative to DMSO control (median of replicates) (fraction); higher = more growth (less inhibition), active = hit call of the paper
Settings in all cases: 20 µM; 24 h
[1] = test system: Akkermansia muciniphila
Summary of the method: (§1)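 In round-bottom 96-well plates sealed with pierced gas-permeable seals, gut bacterial monocultures in mGAM were grown anaerobically at 37 °C from OD600 0.05 with 20 µM compound (1% DMSO). OD600 readings were taken hourly for 24 h, and the minimum OD was set to 0. Area under the growth curve was then normalised to the plate median of solvent-only wells, or to row and column medians on the industrial chemical plate. The value given is the median of three biological replicates grown on separate days.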

[2] = test system: Bacteroides caccae
Summary of the method: as §1

[3] = test system: Bacteroides clarus
Summary of the method: as §1

[4] = test system: Bacteroides dorei
Summary of the method: as §1

[5] = test system: Bacteroides stercoris
Summary of the method: as §1

[6] = test system: Bacteroides thetaiotaomicron
Summary of the method: as §1

[7] = test system: Bacteroides uniformis
Summary of the method: as §1

[8] = test system: Bifidobacterium longum subsp. longum
Summary of the method: as §1

[9] = test system: Clostridium difficile
Summary of the method: as §1

[10] = test system: Collinsella aerofaciens
Summary of the method: as §1

| SMILES | growth AUC [1] | growth AUC [2] | growth AUC [3] | growth AUC [4] | growth AUC [5] | growth AUC [6] | growth AUC [7] | growth AUC [8] | growth AUC [9] | growth AUC [10] |
| --- | --- | --- | --- | --- | --- | --- | --- | --- | --- | --- |
| Cc1cc(Cl)ccc1OCC(=O)O.O.[Na] | 1.25 | 0.981 | 1.01 | 0.921 | 1.02 | 1.05 | 0.993 | 1.05 | 1.02 | 0.98 |
| CON(C)C(=O)Nc1ccc(Cl)c(Cl)c1 | 0.949 | 1.05 | 1 | 1.04 | 0.954 | 1 | 1 | 0.953 | 0.999 | 1.06 |
| C#CC(C)(C)NC(=O)c1cc(Cl)cc(Cl)c1 | 1.06 | 0.964 | 0.949 | 0.956 | 0.88 | 0.932 | 0.96 | 0.987 | 0.948 | 0.936 |
| CN(C)C(=O)Nc1cccc(OC(=O)NC(C)(C)C)c1 | 1.19 | 0.771 | 1.01 | 0.977 | 1.4 | 0.958 | 0.883 | 1.01 | 0.928 | 0.918 |
| CC(C)CC(C)c1sccc1NC(=O)c1cn(C)nc1C(F)(F)F (stereo not given) | 0.99 | 0.967 | 0.94 | 1.02 | 1.07 | 0.938 | 0.942 | 1.02 | 1 | 0.99 |
| CCC(C)(C)C(=O)OC1=C(c2ccc(Cl)cc2Cl)C(=O)OC12CCCCC2 | 1.03 | 1 | 0.975 | 0.976 | 0.978 | 0.946 | 0.911 | 0.99 | 0.973 | 0.987 |
| CC1=C(C(=O)Nc2ccccc2)S(=O)(=O)CCO1 | 0.915 | 0.983 | 0.976 | 0.977 | 1.02 | 0.994 | 0.981 | 0.944 | 0.973 | 1.02 |
| Clc1ccc(Cl)c(Cl)c1Cl | 0.865 | 0.985 | 0.958 | 1.02 | 1.04 | 0.992 | 0.996 | 0.99 | 1 | 0.982 |
| CCOC(=O)Nc1cccc(OC(=O)Nc2ccccc2)c1 | 0.899 | 1.06 | 0.961 | 1 | 0.889 | 0.998 | 0.95 | 0.944 | 0.986 | 0.977 |
| CCOC(=O)c1cn2nc(OP(=S)(OCC)OCC)cc2nc1C | 1.14 | 0.973 | 0.945 | 0.904 | 0.876 | 0.991 | 0.834 | 1.05 | 0.988 | 0.967 |
| CNC(=O)/C(=N/OC)c1ccccc1Oc1ccccc1 | 0.883 | 1.01 | 0.972 | 0.982 | 1.02 | 0.975 | 0.997 | 0.942 | 1 | 0.998 |
| CCOP(=O)(OCC)Oc1ccc(S(C)(=O)=O)cc1 | 1.01 | 0.99 | 0.995 | 1.01 | 0.937 | 0.997 | 1.03 | 1.04 | 0.991 | 1.01 |
| C1=Cc2cccc3cccc1c23 | 1.01 | 1.02 | 0.996 | 1.02 | 1.03 | 1.01 | 1 | 0.946 | 1 | 0.995 |
| Nc1nc(N)nc(NC2CC2)n1 | 0.99 | 0.989 | 1.02 | 1.01 | 1.04 | 1 | 0.991 | 1.01 | 1.02 | 0.999 |
| CNC(=O)Oc1cccc2c1OC(C)(C)C2O (stereo not given) | 1.07 | 1.01 | 1.04 | 1.02 | 1.06 | 1.01 | 0.998 | 0.967 | 1.03 | 1.01 |
| CNC(=O)Oc1cccc2ccccc12 | 1.08 | 0.993 | 1.01 | 0.991 | 1.02 | 0.998 | 1.03 | 1.03 | 1.01 | 0.987 |
| O=C(Nc1ccccc1)Nc1ccnc(Cl)c1 | 0.926 | 0.9 | 0.949 | 0.977 | 0.926 | 0.94 | 0.886 | 0.959 | 0.941 | 1.01 |
| O=[N+]([O-])c1cc(Cl)ccc1Cl | 1.04 | 0.998 | 0.977 | 0.986 | 1.03 | 0.989 | 1.02 | 1.01 | 0.995 | 0.964 |
| CCOC(=O)c1ccccc1S(=O)(=O)NC(=O)Nc1nc(Cl)cc(OC)n1 | 1.1 | 0.991 | 1.03 | 0.933 | 0.97 | 1.01 | 0.962 | 1.4 | 1.03 | 0.993 |
| CC(Oc1ccc(Oc2ncc(C(F)(F)F)cc2Cl)cc1)C(=O)O (stereo not given) | 1.02 | 0.974 | 0.957 | 0.954 | 0.979 | 0.975 | 0.943 | 0.93 | 1.01 | 0.967 |
| CCCSP(=O)(OCC)Oc1ccc(Br)cc1Cl (stereo not given) | 0.944 | 0.864 | 0.95 | 0.985 | 1.17 | 0.901 | 0.881 | 1.06 | 1.03 | 0.972 |
| COP(=O)(OC)Oc1ccc(S(C)(=O)=O)c(C)c1 | 0.876 | 0.971 | 0.963 | 0.987 | 1.01 | 1 | 0.981 | 0.956 | 0.994 | 1.01 |
| CNC(=O)CSP(=S)(OC)OC | 1.19 | 1 | 0.994 | 0.901 | 0.954 | 1.01 | 1 | 1.01 | 0.978 | 0.974 |
| CCOP(=O)(OCC)OCC | 1.06 | 0.991 | 1.03 | 0.972 | 1.03 | 1.02 | 1.03 | 0.971 | 0.989 | 0.967 |
| CCN(CC)C(=O)C(C)Oc1cccc2ccccc12 (stereo not given) | 0.935 | 0.996 | 0.976 | 0.981 | 1.05 | 0.984 | 0.958 | 0.989 | 0.965 | 0.999 |
| Cc1cc(C(C#N)c2ccc(Cl)cc2)c(Cl)cc1NC(=O)c1cc(I)cc(I)c1O (stereo not given) | 0.866 | 0.184 (active) | 0.0125 (active) | 0.0106 (active) | 0.00703 (active) | 0.0104 (active) | 0.0176 (active) | 0.121 (active) | 0.00624 (active) | 0.0767 (active) |
| CN(C)C(=O)C(c1ccccc1)c1ccccc1 | 0.89 | 1.03 | 0.963 | 1.05 | 0.957 | 0.992 | 1.05 | 0.947 | 1.03 | 1.01 |
